Results filed as inconclusive are left out. The source made the active and inactive calls. Unless noted, calls follow the shape of the dose curve; as a rule, active = well fitted curve in the direction sought with a large enough effect; inconclusive = small, poorly fitted or top-dose-only effect, or another doubt; inactive = no such curve, though single readings can be large; an effect the other way counts as inactive or inconclusive.
Tests used:
[1] = qHTS assay for measurement of the activity of small molecule inhibitors on Zika virus induced Caspase-3 activity in human iPSC derived neural progenitor cells (hNPCs) (AID 1224857); also: nearly all actives have a fitted effect of over 65% in size
Procedure, shortened: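 Percent inhibition of virus-induced caspase-3/7 luminescence (Caspase-Glo), scaled between uninfected cells and Zika-infected cells. hNPCs received compound 1 hr before ZIKV at 2 FFU/cell, with 6 hours infection at 37 C.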

[2] = qHTS assay for measurement of the activity of small molecule inhibitors on Zika virus induced Caspase-3 activity in human astrocytoma cells (AID 1224859)
Procedure, shortened: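 Luminescent caspase-3/7 read-out (30 min reagent, room temperature) in human SNB-19 cells infected 6 h with ZIKV (2 FFU/cell) after 1 h compound pre-incubation; Data were normalised to uninfected and infected wells.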

[3] = P-glycoprotein substrates identified in KB-8-5-11 adenocarcinoma cell line, qHTS therapeutic library screen (AID 1346987); also: nearly all actives have a fitted effect of over 65% in size; also: potency is read from the fitted curve at half-maximal effect
Procedure, shortened: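 Steps: plate 500 KB-8-5-11 cells/well in DMEM + 10% FCS (colchicine removed); pin compounds in dose-response; incubate 72 h, 37 degree C, 5% CO2; add CellTiter-Glo, 5 min; read luminescence.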

[4] = Natriuretic polypeptide receptor (hNpr1) antagonism - Pilot counterscreen GloSensor control cell line (AID 1347045; calls by dose curve; also: series mostly up to about 38 µM)
Procedure, shortened: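 Luminescence was read before and 20 min after adding 50 uM SNP, which stimulates soluble guanylyl cyclase. The HEK293 cells expressing the GloSensor cGMP sensor had been preloaded with 2% reagent for 2 h and treated with compound.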

[5] = biological target: Atrial natriuretic peptide receptor 1 (Homo sapiens) (UniProt P16066); assay: Natriuretic polypeptide receptor (hNpr1) antagonism - Pilot screen (AID 1347049; calls by dose curve;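 also: agonist-evoked cGMP luminescence read 20 min after hNppA addition; series mostly up to about 58 µM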)
Sequence of Atrial natriuretic peptide receptor 1 (Homo sapiens) (P16066 whole entry, looked up): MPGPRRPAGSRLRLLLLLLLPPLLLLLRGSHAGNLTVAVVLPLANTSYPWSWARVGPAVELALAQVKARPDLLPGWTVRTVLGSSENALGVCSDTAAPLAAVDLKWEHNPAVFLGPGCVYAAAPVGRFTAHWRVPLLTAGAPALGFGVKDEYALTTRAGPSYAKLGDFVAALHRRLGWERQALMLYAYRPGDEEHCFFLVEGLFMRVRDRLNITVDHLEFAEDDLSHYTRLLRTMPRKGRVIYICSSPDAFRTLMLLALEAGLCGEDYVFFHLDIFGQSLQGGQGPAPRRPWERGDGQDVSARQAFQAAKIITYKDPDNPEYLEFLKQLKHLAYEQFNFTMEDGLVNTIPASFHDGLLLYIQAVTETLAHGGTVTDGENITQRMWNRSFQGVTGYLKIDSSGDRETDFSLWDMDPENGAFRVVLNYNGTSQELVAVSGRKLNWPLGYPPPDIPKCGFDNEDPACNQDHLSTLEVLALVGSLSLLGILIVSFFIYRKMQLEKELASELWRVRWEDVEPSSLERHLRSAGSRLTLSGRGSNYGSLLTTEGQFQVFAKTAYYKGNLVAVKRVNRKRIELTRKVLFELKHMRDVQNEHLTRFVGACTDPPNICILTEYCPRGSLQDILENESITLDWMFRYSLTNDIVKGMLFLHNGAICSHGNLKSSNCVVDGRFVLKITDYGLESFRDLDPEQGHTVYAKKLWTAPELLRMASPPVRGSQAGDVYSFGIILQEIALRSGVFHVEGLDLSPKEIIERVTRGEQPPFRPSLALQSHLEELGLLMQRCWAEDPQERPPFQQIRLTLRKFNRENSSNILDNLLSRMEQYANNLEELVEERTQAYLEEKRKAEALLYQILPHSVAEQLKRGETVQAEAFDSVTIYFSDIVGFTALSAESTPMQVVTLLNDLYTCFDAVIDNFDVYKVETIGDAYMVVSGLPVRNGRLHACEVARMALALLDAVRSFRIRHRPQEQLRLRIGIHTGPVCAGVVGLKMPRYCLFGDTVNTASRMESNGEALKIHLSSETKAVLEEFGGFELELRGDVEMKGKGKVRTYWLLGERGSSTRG
Procedure, shortened: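 HEK293 cells expressing hNpr1 and GloSensor cGMP luciferase, 1500/well, loaded with 2% GloSensor reagent 2 h, compound 30 min at room temperature; luminescence read before and 20 min after 0.1 nM hNppA stimulation.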

[6] = biological target: Atrial natriuretic peptide receptor 2 (Homo sapiens) (UniProt P20594); assay: Natriuretic polypeptide receptor (hNpr2) antagonism - Pilot subtype selectivity assay (AID 1347050; calls by dose curve)
Sequence of Atrial natriuretic peptide receptor 2 (Homo sapiens) (P20594 whole entry, looked up): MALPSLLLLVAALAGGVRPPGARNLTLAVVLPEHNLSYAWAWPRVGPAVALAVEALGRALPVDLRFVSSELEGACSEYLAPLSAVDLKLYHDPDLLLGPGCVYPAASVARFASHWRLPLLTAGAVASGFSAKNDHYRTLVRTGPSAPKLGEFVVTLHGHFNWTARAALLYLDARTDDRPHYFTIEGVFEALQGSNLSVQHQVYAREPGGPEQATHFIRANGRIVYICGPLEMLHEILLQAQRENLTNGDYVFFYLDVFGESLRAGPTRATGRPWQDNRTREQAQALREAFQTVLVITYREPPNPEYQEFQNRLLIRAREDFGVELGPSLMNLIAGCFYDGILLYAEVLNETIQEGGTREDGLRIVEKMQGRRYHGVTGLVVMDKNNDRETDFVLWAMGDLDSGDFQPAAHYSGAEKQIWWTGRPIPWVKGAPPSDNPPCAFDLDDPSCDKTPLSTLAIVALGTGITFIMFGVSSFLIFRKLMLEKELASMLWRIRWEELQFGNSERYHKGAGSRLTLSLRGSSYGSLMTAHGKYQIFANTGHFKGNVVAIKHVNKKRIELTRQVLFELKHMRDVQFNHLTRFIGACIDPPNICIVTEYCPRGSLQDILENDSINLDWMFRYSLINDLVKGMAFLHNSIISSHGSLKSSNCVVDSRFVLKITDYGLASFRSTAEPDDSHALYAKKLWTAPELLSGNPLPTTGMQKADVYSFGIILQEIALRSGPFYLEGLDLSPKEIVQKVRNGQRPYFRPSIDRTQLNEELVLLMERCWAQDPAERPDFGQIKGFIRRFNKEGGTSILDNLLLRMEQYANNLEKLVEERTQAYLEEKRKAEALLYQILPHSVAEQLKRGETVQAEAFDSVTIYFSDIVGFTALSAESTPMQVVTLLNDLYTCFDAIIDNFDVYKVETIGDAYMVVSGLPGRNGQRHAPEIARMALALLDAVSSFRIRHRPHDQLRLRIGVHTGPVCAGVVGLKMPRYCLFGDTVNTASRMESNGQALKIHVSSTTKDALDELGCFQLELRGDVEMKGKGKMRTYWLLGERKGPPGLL
Procedure, shortened: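 HEK293 cells expressing hNpr2 and a GloSensor cGMP luciferase sensor, 1500/well, preloaded 2 h with 2% GloSensor reagent, compound 30 min, then 1 nM hNppC for 20 min. Antagonism from luminescence after versus baseline pre-read; LOPAC in 1:5 titrations.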

[7] = NS1 protein of Zika virus - qHTS assay to identify small molecule inhibitors in human HEK 293 cells (AID 1347053); also: series mostly up to about 46 µM; nearly all actives have a fitted effect of over 55% in size
Procedure, shortened: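 HEK 293 cells pretreated with compound for 1 h, then infected with ZIKV MR766 (MOI 0.5) for 24 h at 37 C. NS1 detected by TR-FRET with two anti-NS1 antibodies; normalized to uninfected (0%) and infected (100%) wells.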

[8] = biological target: T1, Tyrosine-protein phosphatase non-receptor type substrate 1 (Homo sapiens) + Leukocyte surface antigen CD47 (Homo sapiens) (UniProt P78324+Q08722); assay: CD47-SIRPalpha protein protein interaction - LANCE assay qHTS validation (AID 1347057; active = well fitted curve in the direction sought with a large enough effect in the signal ratio, with a control signal flat, not every such curve was filed as active; the % refers to the signal ratio; also: series mostly up to about 38 µM)
T1 sequence (P78324 whole entry, looked up): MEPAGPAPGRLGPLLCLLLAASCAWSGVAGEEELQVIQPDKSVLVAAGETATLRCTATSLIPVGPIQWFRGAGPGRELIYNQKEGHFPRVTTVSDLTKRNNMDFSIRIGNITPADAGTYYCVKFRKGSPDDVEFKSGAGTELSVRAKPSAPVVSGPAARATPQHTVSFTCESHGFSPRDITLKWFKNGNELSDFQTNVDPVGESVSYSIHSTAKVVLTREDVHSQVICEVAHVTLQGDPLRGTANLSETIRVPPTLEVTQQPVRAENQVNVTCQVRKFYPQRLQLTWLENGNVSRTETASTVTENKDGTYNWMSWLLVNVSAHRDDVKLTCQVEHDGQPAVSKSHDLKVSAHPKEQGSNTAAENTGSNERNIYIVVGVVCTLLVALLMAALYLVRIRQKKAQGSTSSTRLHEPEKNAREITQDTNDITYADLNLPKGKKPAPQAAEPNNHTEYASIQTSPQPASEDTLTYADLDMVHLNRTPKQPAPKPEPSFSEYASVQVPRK
T1 sequence (Q08722 whole entry, looked up): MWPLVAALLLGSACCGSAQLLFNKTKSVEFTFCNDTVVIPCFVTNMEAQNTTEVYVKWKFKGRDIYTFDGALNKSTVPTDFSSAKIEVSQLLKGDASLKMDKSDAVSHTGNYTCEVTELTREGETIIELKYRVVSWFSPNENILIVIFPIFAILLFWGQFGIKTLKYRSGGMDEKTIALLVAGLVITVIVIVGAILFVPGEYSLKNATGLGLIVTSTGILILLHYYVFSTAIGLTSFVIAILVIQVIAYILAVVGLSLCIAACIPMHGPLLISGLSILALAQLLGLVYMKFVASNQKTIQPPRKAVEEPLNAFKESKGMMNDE
Procedure, shortened: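 First, His-tagged CD47 and Eu-labelled anti-His antibody met the compound for 30 min; next, site-specifically biotinylated SIRPalpha was added for 30 min; finally streptavidin-APC was added before reading the TR-FRET ratio.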

[9] = biological target: T1, Tyrosine-protein phosphatase non-receptor type substrate 1 (Homo sapiens) + Leukocyte surface antigen CD47 (Homo sapiens); assay: CD47-SIRPalpha protein protein interaction - Alpha assay qHTS validation (AID 1347059);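 also: bead proximity luminescence from CD47 binding SIRPalpha after compound preincubation with SIRPalpha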
Procedure, shortened: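 Biotinylated Avi-tagged SIRPalpha (25 nM) preincubated 30 min with compound, then His-tagged CD47 (12.5 nM) added 30 min; AlphaScreen with Ni-NTA acceptor and streptavidin donor beads. PBS pH 7.4, 0.05% IGEPAL, room temperature; 7-point titrations.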

[10] = P-glycoprotein substrates identified in KB-3-1 adenocarcinoma cell line, qHTS therapeutic library screen (AID 1346986); also: nearly all actives have a fitted effect of over 60% in size;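 also: potency is read from the fitted curve at half-maximal effect; potency is for cytotoxicity meaning loss of cell viability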
Procedure, shortened: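 KB-3-1 parental and colchicine-selected P-gp-overexpressing KB-8-5-11 cells (colchicine omitted during assay), 500 cells/well, dosed in dose-response for 72 h at 37 °C; CellTiter-Glo luminescence. Cytotoxic: curve class -1.1 to -2.4, max response >50%, AC50 < 10 uM.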

[11] = qHTS of pediatric cancer cell lines to identify multiple opportunities for drug repurposing: Primary screen for TC32 cells (AID 1347089); also: nearly all actives have a fitted effect of over 60% in size; also: potency is read from the fitted curve at half-maximal effect
Procedure, shortened: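 In the primary qHTS, MIPE compounds were tested at 11 concentrations (0.78 nM to 46 µM) and NPC compounds at 8 (0.59 nM to 46 µM) on TC32 cells for 48 h. CellTiter-Glo luminescence gave viability.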

[12] = qHTS of pediatric cancer cell lines to identify multiple opportunities for drug repurposing: Primary screen for DAOY cells (AID 1347090); also: series mostly up to about 46 µM; nearly all actives have a fitted effect of over 55% in size
Procedure, shortened: (§1)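 Viability measured as metabolically active cells via CellTiter-Glo luminescence following 48 hours of compound exposure, 11-point dilutions in confirmatory testing. 500-1,000 cells/well plated 5 hours before dosing; controls were DMSO and 2.3 µM bortezomib.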

[13] = qHTS of pediatric cancer cell lines to identify multiple opportunities for drug repurposing: Primary screen for SJ-GBM2 cells (AID 1347091)
Procedure, shortened: as §1

[14] = qHTS of pediatric cancer cell lines to identify multiple opportunities for drug repurposing: Primary screen for A673 cells (AID 1347092); also: nearly all actives have a fitted effect of over 45% in size; also: potency is read from the fitted curve at half-maximal effect
Procedure, shortened: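 48 h compound exposure, A673, 500-1,000 cells/well, 37 degrees C/5% CO2. MIPE: 11-point, 0.78 nM-46 µM; NPC: 8-point, 0.59 nM-46 µM (final). Readout CellTiter-Glo luminescence after 15 min RT.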

[15] = qHTS of pediatric cancer cell lines to identify multiple opportunities for drug repurposing: Primary screen for SK-N-MC cells (AID 1347093); also: potency is read from the fitted curve at half-maximal effect
Procedure, shortened: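 Metabolically active cells were quantified by ATP-dependent luminescence (CellTiter-Glo, 15 min at room temperature) following 48 h treatment. Cells had been plated at 500-1,000 per well and settled for 5 h beforehand.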

[16] = qHTS of pediatric cancer cell lines to identify multiple opportunities for drug repurposing: Primary screen for BT-37 cells (AID 1347094); also: series mostly up to about 57 µM
Procedure, shortened: (§2)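 Primary screen of approved and investigational compounds on cells in growth media at 37 degrees C, 5% CO2. MIPE set at 11-point and NPC set at 8-point dilutions; viability scored by ATP-based luminescence at 48 hours.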

[17] = qHTS of pediatric cancer cell lines to identify multiple opportunities for drug repurposing: Primary screen for NB-EBc1 cells (AID 1347095); also: potency is read from the fitted curve at half-maximal effect
Procedure, shortened: as §2

[18] = qHTS of pediatric cancer cell lines to identify multiple opportunities for drug repurposing: Primary screen for U-2 OS cells (AID 1347096); also: nearly all actives have a fitted effect of over 50% in size
Procedure, shortened: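 Viability after 48 h compound treatment at 37C, 500-1,000 cells/well, read as ATP luminescence with CellTiter-Glo. Primary screens used 11-point (MIPE, 0.78 nM-46 µM) or 8-point (NPC, 0.59 nM-46 µM) final concentrations; follow-up screens used 11-point dilutions.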

[19] = qHTS of pediatric cancer cell lines to identify multiple opportunities for drug repurposing: Primary screen for Saos-2 cells (AID 1347097); also: nearly all actives have a fitted effect of over 40% in size
Procedure, shortened: as §2

Measured: Potency

COC(=O)C1=CO[C@@H](O)[C@@H]2C(CO)=CC[C@H]12
inactive: [1] | [2] | [3] | [4] | [5] | [6] | [7] | [8] | [9]

COc1cc(C(=O)OC(COCCC(C)C)CN2CCOCC2)cc(OC)c1OC (stereo unspecified)
inactive: [1] | [2] | [10] | [3] | [7] | [11] | [12] | [13] | [14] | [15] | [16] | [17] | [18] | [19]

CC(=O)OCC(=O)[C@@]1(O)CCC2C3CCC4=CC(=O)CC[C@]4(C)C3[C@@H](O)C[C@@]21C (stereo partly specified)
inactive: [1] | [2] | [3] | [7] | [11] | [12] | [13] | [14] | [15] | [16] | [17] | [18]

CC(=O)Nc1ccn(C2COC(COC(=O)c3ccccc3)O2)c(=O)n1 (stereo unspecified)
inactive: [1] | [2] | [10] | [3] | [7] | [12] | [13] | [18] | [19]
active: [11] 1.67 µM | [14] 1.33 µM | [15] 0.75 µM | [17] 2.37 µM

Cc1nn(-c2ccccc2)c(C)c1/C=N/N1CCN(Cc2ccccc2)CC1
inactive: [1] | [2] | [3] | [4] | [5] | [6] | [7] | [8] | [9]

Brc1ccc([C@H]2CN3CCSC3=N2)cc1
inactive: [1] | [2] | [3] | [4] | [5] | [6] | [7] | [8] | [9]

NC(N)=NCCCCN=C(N)N
inactive: [1] | [2] | [3] | [4] | [5] | [6] | [8] | [9]

CCOC(=O)c1ccc(OCCN2C[C@H](O)[C@@H](O)[C@H](O)[C@H]2CO)cc1
inactive: [1] | [2] | [10] | [3] | [7] | [11] | [12] | [13] | [14] | [15] | [16] | [17] | [18]

COc1cc(NS(=O)(=O)c2ccc(N)cc2)nc(C)n1
inactive: [1] | [2] | [10] | [3] | [7] | [11] | [12] | [13] | [14] | [15] | [17] | [18] | [19]

CC(C(O)c1ccccc1)N(C)CCOC(c1ccccc1)c1ccccc1 (stereo unspecified)
active: [3] 14.6 µM
inactive: [1] | [2] | [7] | [11] | [12]

CC(C)=CCNc1ncnc2c1ncn2[C@@H]1O[C@H](CO)[C@@H](O)[C@H]1O
active: [10] 5.8 µM | [3] 5.8 µM | [11] 5.92 µM | [14] 2.66 µM | [15] 3.76 µM
inactive: [1] | [2] | [7]

CC(=O)Nc1c(I)c(NC(C)=O)c(I)c(C(=O)O)c1I
inactive: [1] | [2] | [3] | [7] | [11] | [12] | [13] | [14] | [15] | [16] | [17] | [18]

Cn1cnc2c(NCc3ccccc3)nc(NCCO)nc21
inactive: [1] | [2] | [10] | [3] | [4] | [5] | [6] | [8] | [9]

O=C(NN1CCCC1)NS(=O)(=O)c1ccc(Cl)cc1
inactive: [1] | [2] | [3] | [7] | [11] | [12] | [13] | [14] | [15] | [16] | [17] | [18]

CCCCCOc1ccc(C2SC(=O)NC2=O)cc1OCC (stereo unspecified)
inactive: [1] | [2] | [10] | [3] | [11] | [12] | [13] | [14] | [15] | [16] | [17] | [18] | [19]

C[N+](C)(CCOc1ccccc1)Cc1cccs1
inactive: [1] | [2] | [3] | [7] | [11] | [12] | [13] | [14] | [15] | [16] | [17]

CN(C)c1cc2c(Nc3ccc4c(cnn4Cc4ccccc4)c3)ncnc2cn1
inactive: [1] | [2] | [10] | [4] | [5] | [6] | [7] | [9]

Oc1ccccc1
inactive: [1] | [2] | [3] | [7] | [11] | [12] | [13] | [14] | [15] | [16] | [17] | [18]

CC(=O)CC/C=C(\C)CC/C=C(\C)CC/C=C(\C)CCC=C(C)C
inactive: [1] | [2] | [3] | [7] | [11] | [12] | [13] | [14] | [15] | [17] | [18] | [19]

O=C(O)Cc1ccc(OCCNC[C@H](O)c2ccccc2)cc1
inactive: [1] | [2] | [3] | [7] | [11] | [12] | [13] | [14] | [15] | [16] | [17] | [18] | [19]
